PubChem BioAssay (Tox21)
Values joined by “and” are separate entries in the source; they are usually repeats but may differ in a detail not shown here. Identical values can stand only once. Inconclusive results are not listed. Some compounds were tested as several samples or in several runs, with calls that do not always agree. Active and inactive are the calls of the source. Unless noted, calls come from the whole dose curve; as a rule, active = well fitted curve in the direction sought with a large enough effect in the repeat runs; inconclusive = weak or mixed curves; inactive = no such curve, though single readings can be large; an effect the other way counts as inactive or inconclusive.

How the values were obtained:
[1] = qHTS assay to identify small molecule antagonists of the estrogen related receptor (ERR) signaling pathway from Tox21 library - cell viability counter screen (AID 1224834); note: nearly all actives have a fitted effect of over 30% in size
Method in brief: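 Counter screen run in ERR cells (2,000 cells/well): cells pre-incubated 6 h, then treated with compounds for 17.5 h at 37 C. Fluorescence was read 30 min after CellTiter-Fluor addition.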

[2] = molecular target: Luciferin 4-monooxygenase (Photinus pyralis) (UniProt P08659); experiment: qHTS assay to identify small molecule inhibitors of firefly luciferase (AID 1224835); note: nearly all actives have a fitted effect of over 25% in size; note: potency is the fitted concentration of half-maximal effect
Method in brief: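 Inhibition of purified Photinus luciferase is measured by luminescence. Substrate levels (D-luciferin, ATP) sit at their KM values. Each compound is tested in a concentration series.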

[3] = qHTS assay to identify small molecule agonists of the constitutive androstane receptor (CAR) signaling pathway - cell viability counter screen (AID 1224836); note: nearly all actives have a fitted effect of over 45% in size
Method in brief: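 Double-stable HepG2 hepatoma cells (hCAR plus CYP2B6-2.2kb) are treated for 23 h at 37 C with test compounds in 15-point concentration series. PK11195 at 0.75 uM final is co-added. Cell viability is quantified by CellTiter-Fluor.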

[4] = qHTS assay to identify small molecule antagonists of the constitutive androstane receptor (CAR) signaling pathway - cell viability counter screen (AID 1224837); note: nearly all actives have a fitted effect of over 45% in size
Method in brief: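 CITCO at 50 nM final was added alongside compounds (15 concentrations) to double-stable hCAR/CYP2B6-2.2kb HepG2 cells. Following 23 hr at 37 C, cell viability was quantified by CellTiter-Fluor fluorescence intensity.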

[5] = molecular target: Nuclear receptor subfamily 1 group I member 3 (Homo sapiens) (UniProt Q14994); experiment: qHTS assay to identify small molecule antagonists of the constitutive androstane receptor (CAR) signaling pathway (AID 1224838); note: nearly all actives have a fitted effect of over 40% in size
Method in brief: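 Inhibition of CITCO-driven (50 nM final) CYP2B6 reporter expression is measured in HepG2 cells stably carrying hCAR. Fifteen compound concentrations are applied for 24 h at 37 C, followed by luciferase luminescence.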

[6] = molecular target: Nuclear receptor subfamily 1 group I member 3 (Homo sapiens) (UniProt Q14994); experiment: qHTS assay to identify small molecule agonists of the constitutive androstane receptor (CAR) signaling pathway (AID 1224839); note: nearly all actives have a fitted effect of over 15% in size; note: potency is the fitted concentration of half-maximal effect
Method in brief: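 Readout: firefly luciferase luminescence via ONE-Glo. System: HepG2 double-stable for hCAR and CYP2B6-2.2kb. Conditions: 15-point compound titration, PK11195 at 0.75 uM final, 24 h incubation.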

[7] = qHTS assay to identify small molecule antagonists of the estrogen related receptor signaling pathway with the pleiotropic PPARgamma coactivator (PGC) from Tox21 10K library - cell viability counter screen (AID 1224840; active = well fitted cell-killing curve with a large enough effect in the repeat runs, not every such curve was filed as active; note: nearly all actives have a fitted effect of over 40% in size)
Method in brief: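 Readout: fluorescence intensity from CellTiter-Fluor after 30 min at 37 C/5% CO2. Preceded by 17.5 h treatment of PGC/ERR cells with DMSO-dissolved compounds, added 6 h post-seeding.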

[8] = qHTS assay to identify small molecule antagonists of the estrogen related receptor signaling pathway with the pleiotropic PPARgamma coactivator (PGC) from Tox21 10K library (AID 1224841; call rule not given here; note: actives are mostly falling curves and most rising ones were filed inactive; nearly all actives have a fitted effect of over 50% in size; note: potency is the fitted concentration of half-maximal effect)
Method in brief: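 One-Glo luminescence, measured after half an hour at room temperature, quantified reporter output of PGC/ERR cells. These had been plated at 2,000 per well, incubated 6 h, dosed with compounds in DMSO, then kept 18 h at 37 C.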

[9] = qHTS assay to identify small molecule agonists of the estrogen related receptor signaling pathway with the pleiotropic PPARgamma coactivator (PGC) from Tox21 10K library (AID 1224842); note: nearly all actives have a fitted effect of over 15% in size
Method in brief: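 Luminescence from One-Glo (30 min, room temperature) measured after PGC/ERR cells had 18 h at 37 C with pinned compound (23 nL in DMSO). Cells had been seeded at 2,000 per well and pre-incubated 6 h.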

[10] = molecular target: Thyrotropin receptor (Homo sapiens) (UniProt P16473); experiment: qHTS assay to identify small molecule agonists of the thyroid stimulating hormone receptor (TSHR) signaling pathway (AID 1224843; calls by dose curve; note: nearly all actives have a fitted effect of over 45% in size)
Method in brief: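 Agonist activity read as cAMP rise via d2/cryptate HTRF competition, 1 h room-temperature detection, in HEK293 cells expressing TSHR. Fifteen-point titrations, each run in triplicate, with a 30 min room-temperature incubation beforehand.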

[11] = qHTS assay to identify small molecule agonists of the hypoxia (HIF-1) signaling pathway (AID 1224846; active = well fitted activation curve with a large enough effect in the signal ratio in the repeat runs, not every such curve was filed as active; the % refers to the signal ratio)
Method in brief: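 ME-180 HRE-bla reporter cells; compounds in DMSO, 17 h at 37C; read-out beta-lactamase via CCF4-AM FRET.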

[12] = qHTS assay to identify small molecule agonists of H2AX - cell viability counter screen (AID 1224847; calls by dose curve;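 note: wild-type CHO-K1 cells; top concentration of the series differs between compounds; nearly all actives have a fitted effect of over 30% in size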)
Method in brief: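 For this counter screen, overnight-attached CHO-K1 cells received test compounds (15 concentrations, 0.76% DMSO final); 3 hr later at 37C, CellTiter-Glo reagent was added and luminescence recorded after 30 min at room temperature.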

[13] = qHTS assay to identify small molecule antagonists of the estrogen related receptor (ERR) signaling pathway from Tox21 library (AID 1224848); note: nearly all actives have a fitted effect of over 50% in size; note: potency is the fitted concentration of half-maximal effect
Method in brief: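 Luciferase luminescence (ONE-Glo, 30 min room temperature) was the read-out. Cells of the NTP-supplied ERR line, 2,000 per well, were given 6 h at 37 C before compound addition in DMSO and 18 h exposure at 37 C.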

[14] = qHTS assay to identify small molecule agonists of the estrogen related receptor (ERR) signaling pathway from Tox21 library (AID 1224849; calls by dose curve; note: nearly all actives have a fitted effect of over 15% in size); settings: ERR reporter cell line, ONE-Glo luciferase, 18 h
Method in brief: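 Luciferase activity in ERR pathway reporter cells served as the agonist readout; exposure lasted 18 h at 37 C, with ONE-Glo detection after 30 min at room temperature.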

[15] = qHTS RealTime-Glo MT Cell Viability Assay in HepG2 cells - 24 hour (AID 1224867); note: nearly all actives have a fitted effect of over 50% in size
Method in brief: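 Tox21 10K library screened in qHTS format on HepG2 cells carrying RealTime-Glo reagents. Compounds were added after a 5 h preincubation, and the luminescent signal from continuous culture was measured repeatedly during 40 h treatment.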

[16] = qHTS RealTime-Glo MT Cell Viability Assay in HEK293 cells - 32 hour (AID 1224868); note: top concentration of the series differs between compounds; nearly all actives have a fitted effect of over 50% in size
Method in brief: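 Luminescence generated by NanoLuc from substrate produced by living HEK293 cells served as the viability signal. Each value reflects the reading at its stated time point during continuous 40 h compound exposure at 37 C.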

[17] = A CellTox Green Cytotoxicity Assay to monitor cytotoxicity in HEK293 cells - 0 hour (AID 1224869); note: nearly all actives have a fitted effect of over 50% in size
Method in brief: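 Real-time, in one plate: 600 HEK293 cells/well with dead-cell DNA dye, pinned compound after 5 h, 37 C incubation over 40 h; viable cells give no appreciable fluorescence.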

[18] = qHTS assay to identify small molecule agonists of H2AX (AID 1224845; active = well fitted activation curve with a large enough effect in the signal ratio in the repeat runs, not every such curve was filed as active; the % refers to the signal ratio)
Method in brief: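 Phospho-H2AX Ser139 measured by HTRF (ex 320 nm; em 665 and 620 nm) after 24 hr antibody incubation. Compounds, 15 concentrations, 0.76% DMSO, were applied to CHO-K1 cells for 3hr at 37C before lysis.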

[19] = qHTS RealTime-Glo MT Cell Viability Assay in HepG2 cells - 40 hour (AID 1224870); note: nearly all actives have a fitted effect of over 50% in size
Method in brief: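 Real-time viability: cells seeded at 600 per well together with NanoLuc and cell-permeant prosubstrate, compounds added after 5 h incubation. Luminescence tracked at 0, 8, 16, 24, 32 and 40 h of exposure.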

[20] = qHTS assay to identify small molecule agonists of the hypoxia (HIF-1) signaling pathway - cell viability counter screen (AID 1224844; calls by dose curve; note: nearly all actives have a fitted effect of over 50% in size)
Method in brief: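 In this counter screen, HRE-bla ME-180 cell viability after 17 hrs of compound exposure at 37C was read by CellTiter-Glo luminescence, multiplexed with the beta-lactamase reporter measurement.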
% is set by controls: 0 for no effect and ±100 for the full control effect.

Thyrotropin receptor (Homo sapiens), sequence (P16473 whole entry, looked up): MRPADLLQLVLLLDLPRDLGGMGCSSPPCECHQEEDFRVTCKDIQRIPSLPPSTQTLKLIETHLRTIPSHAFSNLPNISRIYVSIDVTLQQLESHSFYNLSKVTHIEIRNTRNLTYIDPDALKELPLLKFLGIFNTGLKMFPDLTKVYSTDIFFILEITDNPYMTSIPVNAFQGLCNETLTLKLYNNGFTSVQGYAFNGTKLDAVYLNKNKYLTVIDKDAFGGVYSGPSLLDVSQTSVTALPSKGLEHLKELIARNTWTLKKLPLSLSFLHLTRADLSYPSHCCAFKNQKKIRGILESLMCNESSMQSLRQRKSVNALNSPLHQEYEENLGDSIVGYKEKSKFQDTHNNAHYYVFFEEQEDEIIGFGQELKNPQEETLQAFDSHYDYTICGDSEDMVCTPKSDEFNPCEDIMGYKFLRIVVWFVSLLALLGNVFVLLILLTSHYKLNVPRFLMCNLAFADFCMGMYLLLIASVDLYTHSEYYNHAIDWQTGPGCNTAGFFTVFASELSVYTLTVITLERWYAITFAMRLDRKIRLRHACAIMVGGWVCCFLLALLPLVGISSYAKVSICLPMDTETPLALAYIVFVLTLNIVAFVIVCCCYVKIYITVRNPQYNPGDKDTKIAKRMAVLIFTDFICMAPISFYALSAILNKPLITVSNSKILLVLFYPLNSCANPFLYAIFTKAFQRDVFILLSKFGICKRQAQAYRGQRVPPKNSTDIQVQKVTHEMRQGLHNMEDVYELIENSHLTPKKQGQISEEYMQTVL
Luciferin 4-monooxygenase (Photinus pyralis), sequence (P08659 whole entry, looked up): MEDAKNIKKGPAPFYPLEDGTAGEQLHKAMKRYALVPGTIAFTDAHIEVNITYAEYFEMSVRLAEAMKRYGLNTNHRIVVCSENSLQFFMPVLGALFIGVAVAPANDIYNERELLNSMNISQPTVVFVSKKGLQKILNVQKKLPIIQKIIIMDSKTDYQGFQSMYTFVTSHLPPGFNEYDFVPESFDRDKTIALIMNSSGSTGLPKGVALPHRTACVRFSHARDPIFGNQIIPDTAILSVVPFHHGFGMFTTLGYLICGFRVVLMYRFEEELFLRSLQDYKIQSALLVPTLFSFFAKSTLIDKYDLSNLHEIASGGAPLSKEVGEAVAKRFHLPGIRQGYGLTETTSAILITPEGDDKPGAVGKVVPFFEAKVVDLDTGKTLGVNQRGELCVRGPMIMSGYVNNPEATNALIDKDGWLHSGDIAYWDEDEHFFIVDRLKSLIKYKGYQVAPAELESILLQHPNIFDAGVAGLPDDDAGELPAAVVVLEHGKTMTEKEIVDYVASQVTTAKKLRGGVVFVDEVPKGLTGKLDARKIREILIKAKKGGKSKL
Nuclear receptor subfamily 1 group I member 3 (Homo sapiens), sequence (Q14994 whole entry, looked up): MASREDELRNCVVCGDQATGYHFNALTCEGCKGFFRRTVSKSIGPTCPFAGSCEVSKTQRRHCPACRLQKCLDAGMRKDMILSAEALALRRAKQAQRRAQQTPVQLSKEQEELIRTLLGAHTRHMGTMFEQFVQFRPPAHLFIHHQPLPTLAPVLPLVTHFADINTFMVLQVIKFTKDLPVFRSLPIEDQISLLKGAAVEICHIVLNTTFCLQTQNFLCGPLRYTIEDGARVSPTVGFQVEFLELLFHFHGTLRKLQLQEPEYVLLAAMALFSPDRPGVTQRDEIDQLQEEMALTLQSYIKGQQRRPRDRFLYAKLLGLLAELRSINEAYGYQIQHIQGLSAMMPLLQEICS

CCOC(=O)NNc1ccc(N(CC)CC(C)O)nn1 (centres undefined)
inactive: Potency [1] | Potency [2] | Potency [3] | Potency [4] | Potency [5] | Potency [6] | Potency [7] | Potency [8] | Potency [9] | Potency [10] | Potency [11] | Potency [12] | Potency [13] | activity change, positive = activation ([14]; at 42.5 µM (top of the series)) 0.457% | Potency [15] | Potency [16] | Potency [17]

C=C(CC)C(=O)c1ccc(OCC(=O)O)c(Cl)c1Cl
inactive: Potency [1] | Potency [3] | Potency [4] | Potency [5] | Potency [7] | Potency [10] | Potency [18] | activity change, positive = activation ([14]; at 42.5 µM (top of the series)) -17.8% | activity change, positive = activation ([14]; at 92.4 µM (top of the series)) -55% | Potency [15] | Potency [16] | Potency [17] | Potency [19]
79.1 µM (active) and inactive: Potency [2]
active: Potency [6] 3.35 µM | Potency [8] 30.4 µM and 29.8 µM | Potency [13] 68.1 µM

CC(C)Cn1cnc2c(N)nc3ccccc3c21
inactive: viability change, negative = cytotoxic [1] -3.99% [at 19 µM] | activity change, negative = inhibition [2] 5.54% [at 23.6 µM] | viability change, negative = cytotoxic [3] -20.4% [at 19 µM] | activity change, negative = cytotoxicity [4] -10.6% [at 19 µM] | activity, negative = inhibition [5] 27.4% [at 19 µM] | activation [6] 6.88% [at 19 µM] | viability change, negative = cytotoxic [7] 16.3% [at 19 µM] | activation [9] 6.35% [at 19 µM] | activation [10] 14.2% [at 19 µM] | activation [11] 0.447% [at 15.8 µM] | activity change, negative = cytotoxicity [12] 1.2% [at 31.6 µM] | activity, negative = inhibition [13] -22% [at 19 µM] | activity change, positive = activation ([14]; at 19 µM (top of the series)) -11.2% | activity change, negative = cytotoxicity [15] 0.631% [at 15.8 µM] | cytotoxicity [17] 4.66% [at 15.8 µM] | activity change, negative = cytotoxic [19] 1.75% [at 15.8 µM]

CCc1cccc(CC)c1NC(=O)CN(CC(=O)O)CC(=O)O
inactive: Potency [1] | Potency [2] | Potency [3] | Potency [4] | Potency [5] | Potency [6] | Potency [7] | Potency [10] | Potency [20] | Potency [18] | Potency [11] | Potency [12] | Potency [15] | Potency [17] | Potency [19]

C#C[C@]1(O)CC[C@H]2[C@@H]3[C@H](C)CC4=C(CCC(=O)C4)[C@H]3CC[C@@]21C
active: Potency [13] 23.7 µM
inactive: Potency [1] | Potency [2] | Potency [3] | Potency [4] | Potency [5] | Potency [6] | Potency [7] | Potency [9] | Potency [20] | Potency [11] | activity change, positive = activation ([14]; at 42.5 µM (top of the series)) -32.4% | Potency [15] | Potency [16] | Potency [17]

c1cnccn1
inactive: Potency [1] | Potency [2] | Potency [3] | Potency [4] | Potency [5] | Potency [6] | Potency [7] | Potency [10] | Potency [20] | Potency [18] | Potency [11] | Potency [12] | Potency [15] | Potency [16] | Potency [17] | Potency [19]

C1CCC(SSC2CCCCC2)CC1
inactive: Potency [1] | Potency [2] | Potency [3] | Potency [4] | Potency [5] | Potency [6] | Potency [7] | Potency [8] | Potency [10] | Potency [20] | Potency [18] | Potency [11] | Potency [12] | Potency [13] | activity change, positive = activation ([14]; at 92.4 µM (top of the series)) 5.57% | Potency [15] | Potency [17] | Potency [19]
